PubChem BioAssay AID1220 (Sanford-Burnham Center for Chemical Genomics, 2008)
Out of some 190,000 compounds screened, about 1,300 (0.68%) were called active. The sample holds actives, similar compounds and a random draw of the others, so the mix is not that of the screen. A number with no mark means an inactive call. Cut-off read from the data, not from the text of the source: active = inhibition above about 50%; inactive = the rest.

target: Mannose-6-phosphate isomerase (Homo sapiens) (UniProt P34949); test: human PMI inhibitors, high substrate, primary screen, biochemical, fluorescence intensity, high mannose 6-phosphate (AID 1220); settings: recombinant PMI enzyme, coupled fluorescence intensity; at 20 µM; stronger effect = higher value
Sequence (P34949 whole entry, looked up): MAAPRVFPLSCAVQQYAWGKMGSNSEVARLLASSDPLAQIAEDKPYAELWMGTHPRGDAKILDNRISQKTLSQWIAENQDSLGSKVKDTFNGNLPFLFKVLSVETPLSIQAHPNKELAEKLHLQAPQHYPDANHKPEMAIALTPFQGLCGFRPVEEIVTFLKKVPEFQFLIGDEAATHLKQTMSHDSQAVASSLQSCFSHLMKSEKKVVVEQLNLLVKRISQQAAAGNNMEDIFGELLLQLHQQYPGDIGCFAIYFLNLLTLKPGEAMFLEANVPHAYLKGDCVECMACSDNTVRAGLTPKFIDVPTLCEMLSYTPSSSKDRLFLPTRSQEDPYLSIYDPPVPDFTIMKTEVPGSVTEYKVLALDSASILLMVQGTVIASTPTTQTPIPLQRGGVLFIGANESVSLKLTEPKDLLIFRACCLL

Row | SMILES | inhibition
1 | O=C(O)C1Sc2[nH]c(=O)sc2C2c3cc(Cl)ccc3OC(=O)C12 (stereo unspecified) | 63.5% (active)
2 | O=C1/C(=C\c2ccco2)SC(=S)N1c1ccc(O)cc1 | 39.1%
3 | CN=C(Nc1cccc(OC)c1)SC1CC(=O)N(c2ccc(C(=O)O)cc2)C1=O (stereo unspecified) | 8.7%
4 | O=[N+]([O-])c1ccc(SCc2ccco2)cc1N1CCOCC1 | 1.4%
5 | O=C(C1=C[C@H](c2csc3ccccc23)C[C@H](OCCCCO)O1)N1CCN(Cc2ccccc2)CC1 | 22.9%
6 | O=S(=O)(Nc1cc(Sc2cccc3cccnc23)c(O)c2ccccc12)c1ccc(F)cc1 | 51.1% (active)
7 | N#CC(=C=[N-])c1nc2ccccc2nc1-[n+]1ccccc1 | 1.9%
8 | O=C(Cc1cccc2ccccc12)NCCOc1ccccc1F | 23.4%
9 | CCN1CC=C2C(C#N)=C(N)C(C#N)(C#N)C(CCc3ccccc3)C2C1 (stereo unspecified) | 52.5% (active)
10 | COc1ccc(NC(=O)c2ccccc2NC(=O)CSc2ccccc2)cc1 | 2.1%
11 | CCN1C(=O)c2cccc3c(S(=O)(=O)NCc4ccccn4)ccc1c23 | -3.8%
12 | O=C(CN(c1ccc(Br)cc1)S(=O)(=O)c1ccc(Cl)c([N+](=O)[O-])c1)NCCc1ccccc1 | -3.9%
13 | Cc1cccc(NC(=O)CS(=O)(=O)c2cn(C)c3ccccc23)c1 | 17.7%
14 | CC(C)CCNC(=O)C(NS(=O)(=O)c1ccc2c(c1)c(=O)n(C)c(=O)n2C)c1ccccc1 (stereo unspecified) | -11.2%
15 | C=CCc1cc(/C=C/c2nc(O)c([N+](=O)[O-])c(=O)[nH]2)cc(OC)c1O | 68.9% (active)
16 | CCn1cc(Cl)c(C(=O)Nc2nc3ccccc3n2CCN2CCCCC2)n1 | -2.9%
17 | Cc1ccn2c(-c3csc(NCc4ccco4)n3)c(C)nc2c1 | 48.7%
18 | O=[N+]([O-])c1ccc(/C=N/Nc2nc(N3CCOCC3)nc(N3CCOCC3)n2)cc1 | -1.5%
19 | Nc1nnc(N2CCc3ccccc32)s1 | 6.2%
20 | Cc1occc1-c1nnc(SCC(=O)N2CCOCC2)n1CC(C)C | 6.1%
21 | COc1ccc(C(=O)CSc2nnc(CNC(=O)c3ccc(OC)cc3)n2C)cc1 | -5.4%

Row | SMILES | inhibition
22 | CC1OC(Nc2cccc3ccccc23)C(O)C(O)C1O (stereo unspecified) | 60.5% (active)
23 | NC(=O)C1=C[C@H](c2ccc(Br)cc2)C[C@H](OCc2ccc(CO)cc2)O1 | 51% (active)
24 | CCC(C)(C)n1nnnc1CN1CCC(NC(=O)c2ccc(Br)cc2)CC1 | 7%
25 | O=C(CNc1ccccc1)c1ccc([N+](=O)[O-])cc1 | -90.7%
26 | COCC(=O)Nc1nnc(CCc2ccccc2)s1 | 9.8%
27 | COc1cc(/C=C(\C#N)C(=O)Nc2ccc3ccccc3c2)c([N+](=O)[O-])cc1OC | 67% (active)
28 | O=C(c1cc2nc(-c3ccc(Cl)cc3)cc(C(F)(F)F)n2n1)N1CCOCC1 | 9.1%
29 | COc1ccc(/C=C2\SC(=O)N(CCC(=O)Nc3ccc(S(=O)(=O)Nc4nccs4)cc3)C2=O)cc1 | 8.6%
30 | Nc1cc(OCC(F)(F)F)cc(OCC(F)(F)F)c1 | 56.9% (active)
31 | CCn1c(CNc2ccc(F)cc2)nnc1SCC(=O)N1CCCc2ccccc21 | 27.9%
32 | CCOc1ccccc1NC(=O)CCN(c1ccc(C)cc1)S(=O)(=O)c1ccccc1 | 5.3%
33 | Cc1c(Cl)cccc1NC(=O)Cn1cc(C(F)(F)F)cc(Cl)c1=O | -5.8%
34 | Cc1cc(NC(=O)C23CC4CC(C2)CC(n2cnc([N+](=O)[O-])n2)(C4)C3)no1 | 11.1%
35 | Fc1cc(F)cc(NC(=S)N2CCC(c3ccccc3)C2)c1 (stereo unspecified) | -2.1%
36 | O=C1C2C3C=CC(C3)C2C(=O)N1CNc1ccc(O)cc1 (stereo unspecified) | 58.4% (active)
37 | Oc1c(Cl)cc(Cl)cc1C=Nc1ccc(Br)cc1 | 17.7%
38 | Oc1c(CN2CCCCC2)cc(COCc2ccccc2)c2cccnc12 | 23.4%
39 | CS(=O)(=O)N1CCC(Oc2ccccc2C(=O)NC(C2CC2)C2CC2)CC1 | 2.8%
40 | CCC(=O)Nc1cc2c(C)cc(=O)oc2cc1C | -14.2%
41 | O=C(N/N=C/C(Br)=C/c1ccccc1)C1CC1 | 14.3%
42 | Cc1cnc(C(=O)OCC(=O)N2CCN(C(=O)c3ccco3)CC2)cn1 | 6.1%

Row | SMILES | inhibition
43 | CCC(=O)NC(c1cccs1)c1cc([N+](=O)[O-])c2cccnc2c1O (stereo unspecified) | 43.9%
44 | CC1CCN(c2ccc(/C=N\Nc3nncn3N)cc2[N+](=O)[O-])CC1 | 43.7%
45 | CCOc1cc(/C=C2/N=C(C)C(C(=O)OC)=C2O)ccc1O | 31.3%
46 | Cc1ccc(NC(=O)CN2C(=O)NC(C)(CCc3ccccc3)C2=O)cc1 (stereo unspecified) | 26.7%
47 | COc1ccc(/C(N)=N/OC(=O)COc2ccccc2Cl)cc1 | 6.3%
48 | Cc1ccc(C)n1-c1ccccc1N | 57.3% (active)
49 | N#Cc1c(N)n(CCNC(=O)c2ccc(Cl)cc2)c2nc3ccccc3nc12 | 16.9%
50 | O=C1c2cccc3c(O)ccc(c23)C(=O)N1Cc1ccco1 | 64.3% (active)
51 | O=C(Oc1cccc2c(O)cccc12)c1ccccc1 | 23.5%
52 | Cc1ccccc1N=Nc1ccc(O)c2ncccc12 | 31.3%
53 | COc1cc(/C=N/S(=O)(=O)CCc2ccccc2)ccc1O | 14.1%
54 | CCN(CC)c1ccc(C=Nc2ccc(C#N)cc2)c(O)c1 | 40.4%
55 | Cc1noc(C)c1C(=O)N1CCN(Cc2ccc3c(c2)OCO3)CC1 | 6.8%
56 | CCOc1cc(N2CCOCC2)c(OCC)cc1NC(=O)c1ccc(=O)n(Cc2ccccc2)n1 | 7.5%
57 | CN(C)c1ccc(N=Cc2ccco2)cc1 | 63.2% (active)
58 | O=C(Nc1ccccc1N1CCOCC1)C1Cc2ccccc2CN1C(=O)c1ccco1 (stereo unspecified) | -3.5%
59 | COc1ccc(/C=N/Nc2nc(N3CCCC3)nc(N3CCCC3)n2)cc1 | 0.1%
60 | NNC(=O)COc1ccccc1[N+](=O)[O-] | 4.8%
61 | N#CC(C#N)=C1C=C2C=C(N3CCCCCC3)CCC2CC1 (stereo unspecified) | 50.6% (active)
